Most compounds without a hit are left out; they make up all but 2.9% or so of the library.
KKLEB tox: reduces viability of KKLEB cystic fibrosis airway cells; KKLEB CF airway cells viability, ATPlite luminescence, overnight; active compounds read low; cells stimulated with P. aeruginosa culture filtrate; activity change (cytotoxicity), % at 5 µM; actives 0.36% (n = 360,000); AID 602141;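 active = corrected activity change at or below -50% at 5 µM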
LMP1 NFkB inh: inhibitors of Epstein-Barr LMP1-induced NF-kappaB reporter; LMP1-induced NF-kappaB luciferase reporter cells, luminescence; AID 504558; inhibition, % at 12.5 µM; actives 0.69% (n = 350,000); in the data active = inhibition above about 41%;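 also: 0% = neutral control wells and 100% = reference inhibitor control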
MITF TRPM1 inh: inhibitors of MITF-driven TRPM1 promoter in melanoma cells; SK-MEL-5 TRPM1 promoter luciferase, 24 h; inhibition, % at 12.5 µM; actives 0.83% (n = 330,000);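 active = mean inhibition across replicates of 60% or more, whatever share of single replicates reaches that level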
Peg3 prom inh-1: reduces Peg3 promoter-driven luciferase expression in HeLa. HeLa PEG-Prom luciferase reporter, luminescence, overnight. inhibition, % at 20 µM. actives 1.7% (n = 360,000). AID 588405;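 active = inhibition of at least 50% at 20 µM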
CF NFkB block: cystic fibrosis NF-kB activation inhibition; actives 0.86% (n = 360,000); KKLEB NF-kB-GFP reporter, PAF-induced, GFP fluorescence overnight; AID 588850; inhibition, % at 5 µM;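 active = at least 50% inhibition at 5 µM, scaled per plate between neutral and stimulator controls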;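 also: PAF is a Pseudomonas aeruginosa culture filtrate used as stimulus; plate controls were PAF-stimulated DMSO wells for no effect and unstimulated DMSO wells for full effect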
Shn3 3UTR inh: reduces Shn3 3'UTR luciferase signal in osteoblasts | inhibition, % at 12.5 µM | actives 0.52% (n = 360,000) | Clone20 osteoblast Shn3 3'UTR firefly luciferase, 24 h;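 active = mean inhibition of at least 75% with every replicate also reaching 75%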;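 also: 0% = median of neutral control wells and 100% = pilot-screen positive control compound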
Peg3 prom inh-2: Peg3 promoter inhibition confirmation | shares compounds with Peg3 prom inh-1 | HeLa PEG-Prom luciferase reporter, luminescence, overnight | inhibition, % at 20 µM | actives 84% (n = 1,300);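 active = at 20 µM dose, 40% or more inhibition averaged across four replicates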
Numbers without * were called inactive; · = no result shown; ! = not confirmed by another sample.

SMILES	KKLEB tox	LMP1 NFkB inh	MITF TRPM1 inh	Peg3 prom inh-1	CF NFkB block	Shn3 3UTR inh	Peg3 prom inh-2
O=C(c1c(F)cccc1Cl)N(Cc1ccco1)C1CCS(=O)(=O)C1 (centres undefined)	1.0	-3.6	·	6.3	18.1	2.9	·
Cc1ccc2c(c1)COc1c3ccc(C(=O)O)cc3nn1-2	-0.1	-5.5	69.7*	88.8*	-6.3	-9.0	36.1
Cc1nc(NC(=O)/C=C/c2ccccc2)sc1C(=O)Nc1ccc(Cl)cc1	-40.8	5.3	29.0	52.8*	33.5	57.2	23.2
Cc1ccc(S(=O)(=O)NC(=O)C2(C)CCN2C(=O)Cc2ccc(C(C)(C)C)cc2)cc1 (centres undefined)	-6.6	·	·	7.9	10.1	-7.2	·
CC(=O)Nc1ccc(C(=O)N2CCCC(c3cc(C(=O)NCc4ccccc4)no3)C2)cc1 (centres undefined)	-5.1	·	·	10.9	13.0	5.2	·
COc1ccc(-c2nnc3n2N=C(C)CS3)cc1	-5.9	-0.6	9.2	-7.8	11.2	-9.0	·
Cn1cc(CN2CCCC(C(=O)Nc3ccc(-c4cccc(F)c4)cc3)C2)cn1 (centres undefined)	-12.8	-10.3	-3.2	52.6*	10.9	13.7	76.6*
NS(=O)(=O)c1ccc(CNC(=O)c2cc(-c3cccs3)nc3ccccc23)cc1	1.7	-1.9	6.8	31.3	-25.2	5.2	·
Cc1cc(C)c(NC(=O)CSc2nc3ccc(NC(=O)CSc4nnnn4-c4ccccc4)cc3s2)c(C)c1	-66.7*	2.1	16.3	83.8*	70.7*	-0.5	13.4
O=C(Nc1ccc(Cc2ccncc2)cc1)c1ccc([N+](=O)[O-])o1	-4.0	-25.3	45.1	102.8*	44.7	98.3*	95.1*
O=C(c1ccc(Cl)cc1)N1CCCCC(Sc2nnc(-c3ccc4c(c3)OCO4)o2)C1=O (centres undefined)	-10.0	74.8*	80.3*	54.0*	-5.5	70.0	58.2*
Cc1ccc(/C=N/NC(=O)c2n[nH]c3c2CCCC3)cc1	-10.9	·	·	-240.4	49.2	-53.9	·
C#CCn1cc(CNC[C@H]2O[C@@H](n3cnc4c(=O)[nH]c(N)nc43)[C@H](O)[C@@H]2O)c2ccccc21	2.2	·	·	-6.9	0.8	-4.9	·
O=C(NCc1ccccc1Cl)c1ccc2nc([C@H]3C[C@H](O)[C@@H](CO)O3)[nH]c2c1	2.8	·	·	-7.1	-15.0	5.8	·
Cc1ccc(CC2(OCCN(C)C)CCC(C(C)(C)C)CC2)cc1 (centres undefined)	-0.9	1.9	57.1	95.4*	20.7	1.0	100.8*
CC1CCCCN1CCNC(=O)c1ccc2c(=O)n(Cc3ccc(Cl)cc3)c(=S)[nH]c2c1 (centres undefined)	-11.6	-7.9	10.5	101.7*	-4.4	-3.4	97.6*
N/C(=N\OC(=O)c1ccc([N+](=O)[O-])cc1Cl)c1ccccn1	-30.2	55.6*	55.9	50.0*	-25.3	16.6	21.3
CCCc1nc2c(=O)n(C)c(=O)nc-2n(C)n1	-39.2	90.1*	104.2*	104.0*	97.3*	97.2*	99.5*
O=C(/C=C/c1ccccc1Cl)c1cccnc1	6.8	4.2	-3.4	15.8	-1.5	2.8	·
O=C(c1c[nH]c(C(=O)C(Cl)(Cl)Cl)c1)c1ccc(F)cc1F	8.2	1.2	6.9	38.2	2.4	6.0	·
CC(CCc1ccccc1)NC(=O)COC(=O)c1ccc(S(C)(=O)=O)c([N+](=O)[O-])c1 (centres undefined)	-63.8*	-0.8	-8.7	102.2*	91.4*	96.7*	97.0*
COc1cc(/C=N/O)ccc1OCc1ccc(C(=O)O)cc1	-11.4	86.1*	96.4*	85.7*	6.4	90.3*	68.7*
Cn1cc(Cc2ccccc2)c(=O)c(Cc2ccccc2)c1	26.1	-3.8	-4.7	13.6	-26.4	1.7	·
O=C(Nc1cccc2c(=O)[nH][nH]c(=O)c12)c1ccc([N+](=O)[O-])cc1	0.6	·	·	-35.0	-41.8	-24.3	·
CCn1c(N2CCN(C(c3ccccc3)c3ccccc3)CC2)nc2c1c(=O)[nH]c(=O)n2C	-8.5	15.2	-1.5	28.0	12.9	13.5	·
SMILES	KKLEB tox	LMP1 NFkB inh	MITF TRPM1 inh	Peg3 prom inh-1	CF NFkB block	Shn3 3UTR inh	Peg3 prom inh-2
CC(C)c1ccc(NC(=O)CSc2nc(-c3ccccc3F)nc3nc[nH]c23)cc1	0.9	2.9	5.3	59.6*	9.9	11.7	25.2
CC(=O)OCC(=O)C1(O)CCC2C3CC(C)C4=CC(=O)C=CC4(C)C3=CCC21C (centres undefined)	5.3	13.8	-5.0	-0.6	44.9	-5.9	·
O=C(/C=C/c1ccc(F)cc1)NC(=S)NNC(=O)c1cnccn1	0.6	36.3	21.2	55.2*	22.5	89.3*	40.1*
CCOCCCNCc1ccc(OC)cc1	12.0	-0.7	2.4	19.1	-20.0	-3.0	·
COc1cc(NC(=O)c2cccc(C)c2)ccc1NC(=O)c1cc2ccccc2o1	-33.6	1.1	41.6	59.5*	43.1	15.9	50.2*
COc1ccc(C2c3c(ncn(CCCN4CCOCC4)c3=N)Oc3ccc4ccccc4c32)cc1OC (centres undefined)	8.0	-20.2	79.8*	69.2*	27.0	0.9	85.5*
C[C@@H]1CN([C@H](C)CO)C(=O)c2cc(C#CC(C)(C)O)cnc2O[C@@H]1CN(C)C(=O)C1CC1	15.6	3.0	·	4.2	-25.4	-10.4	·
CCOC(=O)C1=CCN(S(=O)(=O)c2ccccc2C)C1c1ccc(Cl)cc1 (centres undefined)	-1.4	·	·	26.8	5.2	-8.4	·
O=C(CCl)Nc1ccccc1Sc1ccc(Cl)cc1	-8.8	11.2	63.6*	105.5*	5.4	40.8	84.6*
O=C(Nc1ccc(Cc2ccncc2)cc1)c1cccc([N+](=O)[O-])c1	-4.2	-14.4	-5.1	-78.0	-10.7	5.4	·
O=C(CCl)Nc1cccc(-c2cnc3ccccc3n2)c1	-63.7*	-31.7	72.5*	78.6*	88.0*	-262.1	92.3*
NS(=O)(=O)c1ccc(CCNC(=O)COC(=O)CCc2c[nH]c3ccccc23)cc1	4.3	-6.5	1.7	8.3	-20.3	-10.2	·
CC(=O)c1cccc(NC(=O)c2cccc3c(-c4cccnc4)coc23)c1	-0.5	·	·	66.2*	-34.4	21.0	60.6*
COc1ccc(-c2[nH]ncc2-c2ccc(Cl)cc2)c(O)c1	-10.0	1.0	6.9	42.1	21.4	11.0	·
O=C1C(=C2SCCCS2)CC/C1=C\c1ccc(F)cc1	-78.0*	77.4*	58.8	85.7*	-10.6	22.8	42.9*
CC1CCCC(=NNc2ccc3ccccc3n2)C1 (centres undefined)	1.5	-17.7	-12.5	-154.7	-8.1	32.1	·
